Screens deposited in PubChem by several laboratories.
ARNT TACC3 PPI: disrupts binding between human ARNT and TACC3 | AlphaScreen His-ARNT PAS-B/GST-TACC3 binding, luminescence; TACC3 fragment carries E629A point mutation | inhibition, % at 9.99 µM | hit rate 0.66% among 390,000 | AID 623870;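 active = mean inhibition of replicates at least 50% and at least half of replicates each reaching 50%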;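 also: 0% = complete ARNT plus TACC3 wells and 100% = ARNT alone without TACC3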
aDG glyco up: increases alpha dystroglycan glycosylation | AID 624168 | hit rate 0.22% among 360,000 | Pro5-aDG cells, alpha-DG glycosylation AlphaScreen (IIH6); 0% Pro5, 100% B10-LARGE cell signal | activation, % at 10 µM;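 active = activation of at least 8% versus controls, or a plate z-score of at least 8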;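 also: Pro5 are CHO cells carrying HIG-tagged alpha-DG that lacks glycosylation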
AI-2 QS modul: modulators of Vibrio harveyi AI-2 quorum sensing system | hit rate 0.4% among 300,000 | activity change, % at 7.5 µM | AID 2094 | Vibrio harveyi JMH597 AI-2 luminescence/OD600 ratio, 9 h; active compounds read low; strain lacks LuxN and CqsS sensors; 0 = neutral-control median; in the data active = activity change below about -75%, passing the limit was not always enough;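 also: luminescence divided by OD600 gain over 9 h not by final OD600 alone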
Bfl-1 A1 inh: inhibitors of the anti-apoptotic protein A1, read as caspase activation; MEF A1-2A-BIM cells, Caspase-Glo 3/7 luminescence, 3 h; percent of clofoctol response, vehicle zero; caspase activation, % (test concentration not listed); hit rate 0.066% among 330,000; AID 2462;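 active = over half of replicate activation scores above 10%, or exactly half above 10 with the replicate mean above 10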
SUMO Mot1 rescue: blocks SUMOylation pathway, rescuing yeast Mot1-301 growth. S. cerevisiae Mot1-301 growth rescue, ATP luminescence, 38.5C; percent above DMSO median, 100 means doubled. growth rescue, % at 18.8 µM. hit rate 1% among 320,000;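 active = every valid replicate shows activation above 250% relative to neutral control wells; inactive = the rest, any valid replicate at or below 250%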;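 also: OY570 slx delta 5 strain wells were the positive control but not used for scaling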
ARNT Alpha ctr-1: counter-screen for ARNT/TACC3 inhibitors: AlphaScreen artifacts | shares compounds with ARNT TACC3 PPI | His-ARNT PASB-GST AlphaScreen artifact counter-screen, luminescence | AC50, µM (titrated, usually from 68 µM), without a hit: at the highest dose activity change, negative = signal decrease | hit rate 50% among 1,200 | AID 651705;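 active = every separate test run was called active for a drop in luminescence, with AC50 within twice the top valid dose, actives reach about 71 µM in these data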
ARNT Alpha ctr-2: counter-screen for ARNT-TACC3 inhibitors: AlphaScreen artifacts; shares compounds with ARNT TACC3 PPI; Dual-tagged His-ARNT PASB-GST AlphaScreen artifact counter-screen; AC50, µM; hit rate 70% among 45;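 active = luminescence drop, with half-maximal potency fitted within twice the sample's top valid dose, cut at about 70 µM in these data; inactive = the rest, including signal moving the wrong way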
* = called active by the depositor; ? = inconclusive; . = no result given; + = active, no number; [ ] = remark or other dose. Sampled rows, rich in hits. Any-hit rate of the full collection: about 1.8%.

SMILES	ARNT TACC3 PPI	aDG glyco up	AI-2 QS modul	Bfl-1 A1 inh	SUMO Mot1 rescue	ARNT Alpha ctr-1	others
Nc1nc(-c2ccccn2)nc(N)c1Cc1ccc(Cl)cc1Cl	57*	4	62	0	101	26µM*	ARNT Alpha ctr-2=12*
COc1ccc(-n2c(C)cc(C(=O)CN3C(=O)c4ccccc4C3=O)c2C)cc1	-5	1	1	0	76	.
C[C@@H]1CN([C@H](C)CO)C(=O)Cc2cc(NC(=O)Cn3cnnn3)ccc2O[C@H]1CN(C)Cc1ccncc1	-3	.	.	.	.	.
COCC(=O)N(C)C[C@H]1Oc2ncc(C#C[C@H](C)O)cc2C(=O)N([C@H](C)CO)C[C@@H]1C	-9	.	.	.	.	.
Cc1cc(N/N=C/c2ccc(F)cc2)nc(-n2nc(C)cc2C)n1	.	1	19	0	4	.
CCC(C)(C)n1nnnc1CN1CCSCC1	33	0	9	0	0	.
O=C(Nc1nc(-c2ccccc2)cs1)c1cc(-c2ccccc2)on1	.	.	.	.	.	-2%[38 µM]
COc1ccc(S(=O)(=O)N2CCCOC2CNC(=O)C(=O)NCCCn2ccnc2)cc1OC (stereo not given)	40*	0	15	-1	-8	-11%
O=C(Nc1ccc(N2CCN(C(=O)c3ccccc3F)CC2)cc1)c1ncn[nH]1	59*	0	19	0	-13	-18%
Oc1ccc(/C=N/Nc2ncc(Br)cn2)c(O)c1	57*	2	54	-9	1	30µM*
C(=N\Nc1ncnc2nc[nH]c12)/c1cccs1	51*	0	24	-5	8	-14%
COc1ccc(S(=O)(=O)N[C@H](C(=O)O)C(C)C)cc1	-2	0	15	0	3	.
COCCNC(=O)C[C@@H]1C[C@H]2c3cc(NC(=O)C4CCOCC4)ccc3O[C@H]2[C@H](CO)O1	+	.	.	.	.	-7%[38 µM]
Cc1ccc(-c2cc(C(=O)N(C)Cc3cnn(C)c3C)c3cc(Br)ccc3n2)cc1	.	0	8	0	-17	.
CC1=CC(C)(C)N(C(=O)C(C)N2C(=O)c3ccccc3C2=O)c2ccc(C)cc21 (stereo not given)	+	0	24	0	21	-22%
CCOC(=O)/C=C1\SCC(=O)N1CC(=O)NC(C)c1ccccc1 (stereo not given)	-4	0	7	2	2	.
C[C@H]1c2cccc(O)c2C(O)=C2C(=O)[C@]3(O)C(O)=C(C(N)=O)C(=O)[C@@H](N(C)C)C3[C@@H](O)C21 (stereo not given in full)	36*	0	-120*	1	14	-10%
CCOc1ccc(N(CC(=O)Nc2ccc(OC)cc2OC)S(=O)(=O)c2c(C)[nH]c(=O)[nH]c2=O)cc1	58*	0	30	0	9	10µM*
Cc1ccc(-c2nnc(N(C)C(=O)C3CCCO3)s2)cn1 (stereo not given)	.	0	27	0	.	.
O=C(/C(=C(\[O-])c1ccccc1)[n+]1ccc2ccccc2c1)c1ccc(Cl)cc1	-40	0	13	0	-14	.
c1ccc(-c2nc(-c3ccncc3)n[nH]2)nc1	70*	0	12	-2	-16	23µM*	ARNT Alpha ctr-2=5.1*
O=S(=O)(N[C@H]1CC[C@@H](CCn2cc(-c3ccccn3)nn2)O[C@H]1CO)c1cccc(Cl)c1	70*	.	.	.	.	32µM*
O=C(CCc1ccccc1)NCC(=O)N/N=C/c1ccc(O)cc1O	35	0	38	0	26	.
CCOC(=O)C1CCN(C(=O)COC(=O)c2ccc([N+](=O)[O-])o2)CC1	33*	0	.	1	-1	-11%
O=C(c1ccncc1)N1CC[C@H]2[C@H](CO)Nc3ccc(-c4ccc(F)cc4)cc3[C@H]21	2	.	.	.	.	.
SMILES	ARNT TACC3 PPI	aDG glyco up	AI-2 QS modul	Bfl-1 A1 inh	SUMO Mot1 rescue	ARNT Alpha ctr-1	others
Cc1ccc(C(=O)Nc2nc(-c3ccccn3)cs2)s1	54*	2	.	-3	28	38µM*
Oc1ccc(CNC2Cc3ccccc3C2)c2cccnc12	.	.	.	.	.	2.4µM*
O=C(Nc1ccccn1)c1ccc([N+](=O)[O-])o1	.	4	?	2	-51	.
Cc1cccc(C(=O)NC(=S)NCc2ccccc2)c1	5	0	-13	0	12	.
Cc1[nH]n(-c2ccccc2)c(=O)c1/C=N/NC(=O)c1cccc(F)c1	58*	0	22	-1	-7	43µM*
O=C(O)C(=O)/C(=C\c1ccsc1)c1ccc2ccccc2n1	-98	0	5	0	-8	.
COc1ccc(NC(=O)N[C@H]2CC[C@@H](CCn3cc(-c4ccccc4)nn3)O[C@@H]2CO)cc1	-7	.	.	.	.	.
Cc1ccc(-c2csc3nnc(SCc4csc(C)n4)n23)cc1	-3	0	27	0	-16	.
CCCCCOc1ccc(Br)cc1CSC(=N)N	-13	0	12	.	.	.
O=S(=O)(N[C@@H]1CC[C@H](CCn2cc(-c3ccccn3)nn2)O[C@@H]1CO)c1cccc(Cl)c1	66*	.	.	.	.	31µM*
Cc1ccc(C)c(S(=O)(=O)N2CCCOC2CNC(=O)C(=O)NCCCn2ccnc2)c1 (stereo not given)	56*	0	0	0	-7	-7%
C[C@H]1CN([C@@H](C)CO)C(=O)c2cccc(NC(=O)C3CCOCC3)c2O[C@H]1CN(C)C(=O)Nc1cccc2ccccc12	-1	.	.	.	.	.
COc1cc(/C=N/Nc2nn3cnnc3c3ccccc23)ccc1O	50*	0	9	-5	5	-30%
NC(=O)c1ccccc1OCC(=O)NS(=O)(=O)c1ccccc1	-2	0	-1	0	10	.
Cc1ccn2c(Nc3ccccc3C)c(-c3ccccn3)nc2c1	70*	1	41	1	-5	21µM*
COc1ccc2nc(/N=C/c3c(C)[nH]n(-c4ccc(C)cc4)c3=O)sc2c1	55*	0	11	-4	-14	-37%
Oc1c(C(Nc2cccc(C(F)(F)F)c2)c2ccncc2)ccc2cccnc12 (stereo not given)	53*	0	-34	-1	-15	4.1µM*
CC1(C)Cc2c(sc3[nH]c(=S)n(Cc4ccccc4)c(=O)c23)CO1	31	0	17	0	24	.
